Only some compounds are listed: those with a hit (about 4.6% of all), similar ones and a draw of the others.
ADAM10 inh: human ADAM10 inhibitors, primary screen, biochemical, QFRET, HTS. recombinant ADAM10, EDANS/DABCYL FRET peptide cleavage, 3 h. AID 720582, 2013. Disintegrin and metalloproteinase domain-containing protein 10 (Homo sapiens), O14672. inhibition, % at 7 µM. actives 0.62% (n = 370,000);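 active = inhibition above a per-campaign cutoff equal to the mean of compounds falling between control-based bounds plus 3 SD, cut at about 20% in these data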;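 note: 0% = DMSO wells while the 100% control is not disclosed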
NR3A LBD binder: binders of NR3A ligand-binding domain, primary screen, biophysical, differential scanning fluorimetry, uHTS; Glutamate receptor ionotropic, NMDA 3A (GRIN3A) ligand-binding domain; Tm shift relative to glycine control, % at 25 µM; NR3A LBD differential scanning fluorimetry, Tm shift; 0% = protein alone, 100% = glycine-bound protein; actives 2.5% (n = 340,000);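 active = melting temperature shift of at least 10% of the positive control shift, at one fixed dose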
ADAM17 inh: ADAM17 inhibitors, primary screen, biochemical, QFRET; Disintegrin and metalloproteinase domain-containing protein 17 (Homo sapiens), P78536; recombinant ADAM17, EDANS/DABCYL FRET peptide cleavage; inhibition, % at 6.95 µM; actives 0.83% (n = 370,000); AID 720648, 2013;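 active = inhibition above the mean of compounds lying between control limits plus 3 SD, set per campaign, cut at about 8.5% in these data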;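 note: 0% = DMSO-only wells as the low control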
proKLK7 act: proKLK7 zymogen activators, primary screen, biochemical, fluorescence intensity; purified proKLK7, EDANS-DABCYL substrate fluorescence; 100% is mature enzyme control, 0% vehicle; AID 652039, 2013; Kallikrein-7 (Homo sapiens), P49862; activation, % at 7 µM; actives 0.9% (n = 370,000);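 active = activation above the mean of all tested compounds plus 3 SD, computed per campaign excluding outliers beyond control limits, cut at about 13% in these data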
Target sequence (P49862 whole entry, looked up): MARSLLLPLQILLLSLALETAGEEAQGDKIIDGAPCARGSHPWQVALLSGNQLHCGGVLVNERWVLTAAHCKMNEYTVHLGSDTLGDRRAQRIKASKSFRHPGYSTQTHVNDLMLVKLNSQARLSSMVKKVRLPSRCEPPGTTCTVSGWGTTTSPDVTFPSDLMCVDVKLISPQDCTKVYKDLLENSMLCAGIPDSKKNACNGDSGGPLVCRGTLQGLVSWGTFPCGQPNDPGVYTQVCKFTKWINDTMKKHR
FAS TE block: FAS thioesterase domain inhibitors, primary screen, biochemical, fluorescence intensity, uHTS | AID 602261, 2012 | recombinant FAS-TE, OMFH fluorogenic substrate, fluorescence endpoint | inhibition, % at 15 µM | actives 0.67% (n = 360,000);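 active = compounds whose normalised, plate-corrected inhibition of enzyme fluorescence in the single-dose primary screen is 50% or more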;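 note: 0% = DMSO with enzyme and 100% = substrate without enzyme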
FAS-TE inh conf: FAS thioesterase domain inhibitors, confirmation, biochemical, fluorescence intensity, single concentration; shares compounds with FAS TE block; recombinant FAS-TE, OMFH fluorogenic substrate; inhibition, % at 15 µM; actives 45% (n = 2,300); AID 624325, 2012;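 active = compounds inhibiting the enzyme by at least 50% at 15 µM in any one of the replicates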;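 note: 0% = enzyme with DMSO only and 100% = wells lacking enzyme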
An asterisk follows results filed as active; / = no result given.

SMILES	ADAM10 inh	NR3A LBD binder	ADAM17 inh	proKLK7 act	FAS TE block	FAS-TE inh conf
Brc1ccc(CN2CCN(c3ncc(Cc4ccccc4)cn3)CC2)cc1	-11	/	-7	1	/	/
Cc1ccc(S(=O)(=O)N2CCCC(C(=O)NCc3ccco3)C2)cc1 (centres undefined)	4	/	2	0	/	/
COc1ccc(-c2csc3nc(-c4ccccc4OC)oc(=O)c23)cc1	2	-1	1	-1	63*	42
CC1(C)CC2CC(C)(CN2S(=O)(=O)c2ccc(C(=O)Nc3ccc(Cl)c(S(=O)(=O)N4CCOCC4)c3)cc2)C1 (centres undefined)	1	1	2	0	80*	13
Cc1ccc(CN2CCCCC(NC(=O)Nc3ccccc3)C2=O)cc1 (centres undefined)	-2	/	-5	1	/	/
COc1cc(CN(C)c2ccc(S(=O)(=O)N3CCCC3)cn2)ccc1OC(F)F	3	0	-3	0	68*	22
CCC/C=C1/CCCOC(C(=O)NCc2ccc(S(C)(=O)=O)cc2)(C(F)(F)F)C1 (centres undefined)	2	1	-1	0	0	/
O=C(O)COc1ccc(NC(=O)c2ccc(NC(=O)c3ccco3)cc2)cc1	-2	-5	0	0	-3	/
C=CCN1C(=O)c2n[nH]c(COC)c2C1c1ccc(Br)cc1 (centres undefined)	-5	/	-3	0	/	/
COc1ccc(Cl)cc1NC(=O)CSc1nnc(C2CC2)n1C	4	-3	-2	1	-3	/
CC(=O)N1CCN(S(=O)(=O)c2cccc(C(=O)OCc3ccc(C(C)(C)C)cc3)c2)CC1	3	-5	4	1	88*	51*
CCSc1nc2ccccc2n1Cc1cccc([N+](=O)[O-])c1	4	2	-4	0	59*	20
COc1ccc(CCC(=O)Nc2ccc(-c3noc(-c4ccc(OC)c(OC)c4)n3)cc2)cc1	5	1	2	0	1	/
Cc1cc(=O)oc2cc(OCc3ccc(S(=O)(=O)N4CCOCC4)cc3)ccc12	-39	18*	-17	0	67*	14
CCOC(=O)C1=CN(Cc2cccc(F)c2)S(=O)(=O)NC1c1cccc(OC)c1 (centres undefined)	-3	1	-4	-1	14	/
CCn1cc(C2C3=C(CC(C)(C)CC3=O)N(c3ccc(C)cc3)C3=C2C(=O)CC(C)(C)C3)c(C)n1	-14	-1	-6	-1	-4	/
Cn1c(=O)cc(SCC(=O)NCCC2=CCCCC2)c2cc(Cl)ccc21	-2	-5	-3	0	69*	30
COC(=O)[C@]12C[C@H](CC(=O)N3CCCC3)C(=O)N(Cc3ccco3)C1=C[C@H](COCc1ccccc1)O[C@@H]2C	-3	/	-4	1	/	/
CCCOc1ccc(NC(=O)CC2C(=O)N(C)C(=S)N2Cc2cccs2)cc1 (centres undefined)	12	9	6	1	64*	65*
O=S(=O)(c1ccccc1)c1nnn2c1nc(NC1CCN(Cc3ccccc3)CC1)c1ccccc12	-25	3	-11	-16	82*	79*
FCCCOc1ccc(-c2ccnc(-c3ccccc3)n2)cc1	7	-32	3	0	54*	44
O=C1c2ccccc2S(=O)(=O)c2cc(C(=O)N3CCN(c4ccccc4)CC3)ccc21	-4	-3	0	0	20	/
Cc1ccc(Cl)cc1N1CCN(C(c2ccc(C#N)cc2)c2nnnn2C2CCCC2)CC1 (centres undefined)	7	-3	-3	0	69*	-2
Cc1ccc(S(=O)(=O)Oc2ccc(/C=C(/NC(=O)c3ccccc3)C(=O)Nc3ccccc3)cc2)cc1	9	0	2	-4	55*	18
C=CCN(CC=C)S(=O)(=O)c1ccc(NC(=S)NC(=O)/C=C/c2ccccc2)cc1	14	0	1	1	57*	10
SMILES	ADAM10 inh	NR3A LBD binder	ADAM17 inh	proKLK7 act	FAS TE block	FAS-TE inh conf
CCOc1ccc(Oc2c(Cl)c(Br)nn(Cc3cccc4ccccc34)c2=O)cc1	-4	/	-3	0	/	/
N#Cc1nc(COc2ccc(Br)cc2)oc1N1CCCCCC1	1	1	2	0	31	/
CN(CCO)c1cc(Sc2nc3ccccc3s2)c2nonc2c1[N+](=O)[O-]	14	-7	3	0	74*	74*
COc1ccc(CN(CCN2CCOCC2)C(=O)c2cc(F)ccc2F)cc1OC	-2	/	2	0	/	/
COc1ccc([C@@H]2[C@@H]3C(=O)N(C(C)(C)C)C(=O)[C@@H]3[C@]3(Cc4ccc(Cl)cc4)C(=O)N(c4cccc(C)c4)C(=O)N23)cc1	-3	-1	-5	1	83*	39
COc1ccc(/C=N/Nc2nc(Nc3ccccc3)nc(N3CCCC3)n2)cc1	8	4	4	0	-2	/
CCN(CC)S(=O)(=O)c1ccc(N2CCOCC2)c(NC(=O)C(=O)c2c(-c3ccccc3)cc3ccccn23)c1	3	1	0	1	54*	34
C/C(C=NNC(=O)CSc1nnc(-c2ccc(Cl)cc2)n1-c1ccccc1)=C\c1ccccc1	3	/	3	0	/	/
Oc1ccccc1-c1cnc2cccnn12	-41	/	-10	8	-7	/
CCN1C(=O)[C@H]2[C@@H](c3ccc(-c4ccc(OC)cc4)c(OC)c3)N[C@@](Cc3ccccc3)(C(=O)OC)[C@H]2C1=O	-11	0	-1	-1	52*	23
COC(=O)C1CN(Cc2cn(Cc3ccc(OC)cc3)nn2)CCS(=O)(=O)N1Cc1ccccc1 (centres undefined)	-9	/	-1	0	/	/
COc1ccc(-n2c(COc3ccc(Cl)cc3)nnc2SCC(=O)c2ccc(-c3ccccc3)cc2)cc1	11	/	8	-1	/	/
CCOc1ccccc1NC(=O)c1nc(S(=O)(=O)Cc2cccc(C)c2)ncc1Cl	5	0	-2	0	58*	48*
O=C(Nc1ccc2ccccc2c1)NC1CCCCN(Cc2ccc(Cl)cc2)C1=O (centres undefined)	3	/	2	0	/	/
Cn1c(NCC(O)c2ccccc2)nc2c1c(=O)n(Cc1ccc(Cl)cc1)c(=O)n2C (centres undefined)	2	-15	0	0	5	/
